Shown are actives, neighbours in structure and some others; about 18% of the full set was active somewhere.
RORgamma inh – qHTS for inhibitors of ROR gamma transcriptional activity. Nuclear receptor ROR-gamma (Mus musculus), P51450. Drosophila S2 Gal4-RORgamma UAS-luciferase reporter, 20 h. 5.4% of 310,000 active. Potency, µM (titrated, usually from 53.6 µM), for inactives: at the highest dose activity change, negative = inhibition, hits mostly inhibitors; also: potency is read from the fitted curve at half-maximal effect; nearly all actives have a fitted effect of over 60% in size
Target sequence (P51450 whole entry, looked up, the tested form may be a part): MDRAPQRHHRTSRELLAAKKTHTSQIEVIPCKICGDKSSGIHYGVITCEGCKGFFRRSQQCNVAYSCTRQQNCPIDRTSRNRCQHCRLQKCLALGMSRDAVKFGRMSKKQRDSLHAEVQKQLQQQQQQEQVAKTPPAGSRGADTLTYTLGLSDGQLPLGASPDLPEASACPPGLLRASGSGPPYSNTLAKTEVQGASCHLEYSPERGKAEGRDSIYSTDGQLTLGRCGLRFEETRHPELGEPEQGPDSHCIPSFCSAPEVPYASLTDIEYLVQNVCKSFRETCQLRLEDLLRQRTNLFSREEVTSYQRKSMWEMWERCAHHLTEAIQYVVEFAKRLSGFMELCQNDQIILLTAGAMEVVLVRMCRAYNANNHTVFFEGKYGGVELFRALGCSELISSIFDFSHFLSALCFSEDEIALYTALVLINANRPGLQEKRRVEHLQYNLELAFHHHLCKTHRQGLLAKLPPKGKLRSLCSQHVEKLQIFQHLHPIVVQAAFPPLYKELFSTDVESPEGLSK
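Read-out: Photinus luciferase luminescence; inhibitors lower reporter signal. Insect Schneider cells with Gal4-ROR gamma fusion under metallothionein promoter, UAS reporter; 700 uM final copper sulfate induction, 20 hr, ambient temperature.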
TDP1 cell CPT – qHTS for Inhibitors of human tyrosyl-DNA phosphodiesterase 1 (TDP1): qHTS in cells in presence of CPT | 12% of 420,000 active | chicken DT40 Tdp1-/-;hTDP1 cells + 20 nM CPT, ATP luminescence, 48 h | AID 686979, 2013 | Potency, µM (series often up to 46.2 µM), for the others: top-dose activity change, negative = growth inhibition, most hits filed as inhibitors; also: potency is read from the fitted curve at half-maximal effect; nearly all actives have a fitted effect of over 55% in size
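Cell growth measured by CellTiter-Glo luminescence after a minimum 48 h, 37 C compound exposure with 20 nM CPT in Tdp1-knockout DT40 cells stably expressing hTDP1, seeded 400/well; qHTS titration format.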
TDP1 cell noCPT – qHTS for Inhibitors of human tyrosyl-DNA phosphodiesterase 1 (TDP1): qHTS in cells in absence of CPT; DT40 Tdp1-/- hTDP1 cells, no CPT, ATP luminescence, 48 h; Potency, µM (highest dose often 46.2 µM), for inactives: at the highest dose activity change, negative = growth inhibition, hits mostly inhibitors; 15% of 420,000 active; AID 686978, 2013; also: potency is read from the fitted curve at half-maximal effect; nearly all actives have a fitted effect of over 55% in size
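Growth of hTDP1-complemented DT40 Tdp1-knockout cells is measured by ATP luminescence after at least 48 hr compound exposure at 37 °C, with DMSO substituting for the 20 nM CPT used in the parallel screen.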
IL-1B inflam inh – qHTS for Inhibitors of Inflammasome Signaling: IL-1-beta AlphaLISA Primary Screen; activity change, % at 57.5 µM; AID 743279, 2014; THP-1 LPS/ATP IL-1B secretion, AlphaLISA, 16 h; hits give low values; 4.7% of 360,000 active; in the data active = activity change below about -50%; inconclusive = mostly about -30% to -49%
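Secreted IL-1B measured by AlphaLISA bead assay after 16 h compound exposure of THP-1 cells; compounds (final up to 57.5 uM) added 1 h before LPS (250 ng/mL) and ATP (1.25 mM) stimulation; lower signal means less secretion.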
VP16 counter – VP16 counterscreen qHTS for inhibitors of ROR gamma transcriptional activity; Drosophila S2 Gal4-VP16 UAS-luciferase, luminescence, 20 h; Potency, µM (doses to about 53.6 µM), inactives show at the highest dose activity, negative = inhibition, hits mostly inhibitors; 3.5% of 310,000 active;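 also: Gal4-VP16 expression switched on by copper sulfate through the metallothionein promoter; potency is read from the fitted curve at half-maximal effect; nearly all actives have a fitted effect of over 50% in size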
LDHA inh – qHTS assay for inhibitors of human lactate dehydrogenase; L-lactate dehydrogenase A chain (Homo sapiens), P00338; AID 1347041, 2019; 0.15% of 480,000 active; purified LDHA, NADH/diaphorase-resazurin fluorescence; hits give low values; activity change, % (values are at about 110 or 230 µM); in the data active = activity change below about -30%; inconclusive = mostly about -25% to -30%;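 also: plate controls were DMSO wells for no effect and wells without enzyme for full effect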
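Enzyme activity of human lactate dehydrogenase 5 (2 nM; 0.06 mM NADH, 0.2 mM pyruvate, 5 min, RT) is measured via a resazurin/diaphorase fluorescence readout of residual NADH.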
* hit, by the source's call; [ ] = dose if it differs, or a comment. Unless noted, calls follow the shape of the dose curve; as a rule, active = well fitted curve in the direction sought with a large enough effect; inconclusive = small, poorly fitted or top-dose-only effect, or another doubt; inactive = no such curve, though single readings can be large; an effect the other way counts as inactive or inconclusive. Unless noted, % is scaled to controls: 0 for no effect and ±100 for the full control effect.

For COC(=O)c1scc(C#N)c1N/N=C(\C#N)S(=O)(=O)c1ccc(Cl)cc1 the results were RORgamma inh inconclusive, TDP1 cell CPT 4.1µM*, TDP1 cell noCPT 4.6µM*, IL-1B inflam inh 12, VP16 counter -28% and LDHA inh -8.
Cc1ccc(S(=O)(=O)N2CCCCC2C)cc1[N+](=O)[O-] (stereo unspecified) was read as RORgamma inh inconclusive, TDP1 cell CPT 12µM*, TDP1 cell noCPT 15µM*, IL-1B inflam inh -7, VP16 counter -15% and LDHA inh -1.
`O=C(CCCCC(=O)NCCCc1ccccc1)NCCCc1ccccc1` gave RORgamma inh 8%, TDP1 cell CPT 4%, TDP1 cell noCPT inconclusive, IL-1B inflam inh 2, VP16 counter -15% and LDHA inh -2.
CC1(C)CC2CC(C)(CN2C(=O)c2cc(-c3ccccc3O)on2)C1 (stereo unspecified) was read as RORgamma inh 26%, TDP1 cell CPT inconclusive, TDP1 cell noCPT 13µM*, IL-1B inflam inh 21, VP16 counter 0% and LDHA inh 3.
`Cc1nn(-c2ccccc2)c(C)c1/C=N/NC(=O)c1cc(C23CC4CC(CC(C4)C2)C3)[nH]n1` gave RORgamma inh 13%, TDP1 cell CPT inconclusive, TDP1 cell noCPT inconclusive, IL-1B inflam inh 29, VP16 counter -20% and LDHA inh -1.
Screening COc1cc(NC(=O)c2sc3ncn(CC(=O)N4CCCCC4C)c(=O)c3c2C)cc(OC)c1OC (stereo unspecified) returned TDP1 cell CPT inconclusive, TDP1 cell noCPT 12µM*, IL-1B inflam inh -11 and LDHA inh -2.
O=C1C[C@@H]2c3c(cccc3CN1Cc1ccc(Cl)cc1)C[C@@H](O)[C@H]2O was read as TDP1 cell CPT -3%, TDP1 cell noCPT -18%, IL-1B inflam inh 10 and LDHA inh -18.
CCCn1c(=O)c2sccc2n2c(CCCC(=O)Nc3ccc(C)c(F)c3)nnc12 was read as TDP1 cell CPT inconclusive, TDP1 cell noCPT 23µM* and LDHA inh -1.
`COCCn1c(=NC(=O)c2sc3ccccc3c2Cl)sc2cc(S(N)(=O)=O)ccc21` gave RORgamma inh 6%, TDP1 cell CPT inconclusive, TDP1 cell noCPT 13µM*, IL-1B inflam inh 17, VP16 counter inconclusive and LDHA inh -10.
For CCCCn1c(=O)[nH]c(=O)c2c1nc(COC(=O)/C=C/c1cc(Cl)c(OC)c(OCC)c1)n2C the results were LDHA inh 0.
Screening COc1ccc(OC)c2[nH]c(=O)c(CCNS(=O)(=O)c3ccc(Cl)cc3)cc12 returned RORgamma inh inconclusive, TDP1 cell CPT -1%, TDP1 cell noCPT -23%, IL-1B inflam inh -18, VP16 counter -13% and LDHA inh 2.
`CCCCCCc1cc2cc(/C(C)=N/O)c(=O)oc2cc1O` gave LDHA inh 11.
O=C(CSc1ncnc2nc[nH]c12)Nc1ccc(Cl)cc1 was read as LDHA inh 1.
Screening CCc1ccc(N2C(=O)C3CCCN3C2=S)cc1 (stereo unspecified) returned RORgamma inh -4%, TDP1 cell CPT 6%, TDP1 cell noCPT inconclusive, IL-1B inflam inh -15, VP16 counter 8% and LDHA inh 1.
CCC(CC)c1nnc(NC(=O)c2c(C)nn(Cc3ccccc3Cl)c2C)s1 was read as RORgamma inh 11µM*, TDP1 cell CPT 23µM*, TDP1 cell noCPT -26%, IL-1B inflam inh 23, VP16 counter inconclusive and LDHA inh 2.
`CC1CN(S(=O)(=O)c2cccc(C(=O)Nc3ccc4c(c3)CCC4)c2)CC(C)O1` (stereo unspecified) gave RORgamma inh inconclusive, TDP1 cell CPT 1.2µM*, TDP1 cell noCPT 1.2µM*, IL-1B inflam inh inconclusive, VP16 counter 8% and LDHA inh -2.
`CN1CCN(c2ncc3nc(-c4ccc(Cl)cc4)c(=O)n(C)c3n2)CC1` gave RORgamma inh -14%, TDP1 cell CPT 21µM*, TDP1 cell noCPT inconclusive and VP16 counter -3%.
Cc1cnc(C(=O)OCC(=O)c2ccc(Cl)cc2)cn1 was read as RORgamma inh -14%, TDP1 cell CPT 7%, TDP1 cell noCPT 16%, IL-1B inflam inh 0, VP16 counter -6% and LDHA inh -3.
`CCN(CC)CCCn1c2c(c(SCC(=O)Nc3cccc(C(C)=O)c3)nc1=O)CCC2` gave TDP1 cell CPT 0%, TDP1 cell noCPT -26%, IL-1B inflam inh -10 and LDHA inh -9.
COc1ccccc1N1CCN(C(=O)c2cc(=O)c3c(C)cc(C)cc3o2)CC1 was read as RORgamma inh 25%, TDP1 cell CPT -24%, TDP1 cell noCPT -22%, IL-1B inflam inh 17, VP16 counter 1% and LDHA inh -2.
`CCc1ccccc1NC(=O)C/C(C)=N/NC(=O)COc1ccccc1C` gave RORgamma inh 11µM*, TDP1 cell CPT -3%, TDP1 cell noCPT 2%, IL-1B inflam inh 3, VP16 counter inconclusive and LDHA inh -5.
For Cc1cc(-c2ccccc2)nc(SCc2ccc(C#N)cc2)n1 the results were LDHA inh -2.
CCCCCn1c(=N)n(CC(O)COc2cccc(C)c2)c2ccccc21 (stereo unspecified) was read as TDP1 cell CPT 2.9µM*, TDP1 cell noCPT 2.1µM* and LDHA inh -3.
`CCCCCCc1cc2cc(C(=O)OCC)c(=O)oc2cc1O` gave RORgamma inh -7%, TDP1 cell CPT -21%, TDP1 cell noCPT -20%, IL-1B inflam inh 1, VP16 counter 0% and LDHA inh -11.
COc1ccc2c(c1)OC[C@H]1[C@H]2N2C(=O)CN(Cc3ccc(F)cc3)C(=O)[C@@]2(C)[C@H]1c1ccccc1 was read as TDP1 cell CPT inconclusive, TDP1 cell noCPT inconclusive, IL-1B inflam inh -23 and LDHA inh -2.
`COc1cc(/C=C/C(C)=O)cc(OC)c1OC` gave RORgamma inh -4%, TDP1 cell CPT -30%, TDP1 cell noCPT inconclusive, IL-1B inflam inh inconclusive, VP16 counter 30% and LDHA inh 0.
`CCn1c(C)cc(C(=O)COC(=O)c2cccnc2SC)c1C` gave TDP1 cell CPT 16µM*, TDP1 cell noCPT inconclusive, IL-1B inflam inh -9 and LDHA inh 3.

Source: PubChem BioAssay
